# 14-3-3 Bad inh – inhibitors of 14-3-3 zeta/Bad binding, primary screen, biochemical, TR-FRET, bovine 14-3-3 zeta; 14-3-3 protein zeta/delta (Bos taurus), P63103; TR-FRET 14-3-3zeta/Dy647-pBad peptide displacement, 1 h; inhibition, % at 21.7 µM; 220,000 compounds, 0.71% hits; AID 781, 2007;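 active means inhibition above about 70%, limit read from the data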;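 further: 0% = full 14-3-3 plus peptide FRET controls and 100% = background without 14-3-3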
# Mcl1-Noxa inh – Mcl-1/Noxa binding inhibitors, primary screen, biochemical, TR-FRET, 1536-well | TR-FRET Mcl-1/Noxa peptide binding, 2 h | Induced myeloid leukemia cell differentiation protein Mcl-1 (Homo sapiens), Q07820 | 220,000 compounds, 1.5% hits | inhibition, % at 21.7 µM;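 active means compounds that cut the protein-peptide binding signal by more than 50% relative to plate controls in a single-dose test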;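 further: His-tagged Mcl-1 with rhodamine Noxa BH3 peptide and terbium anti-His antibody; 0% = Mcl-1 plus Noxa peptide wells and 100% = peptide-only wells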
# eIF4E-4G inh – eIF4E–eIF4G protein interaction inhibitors, primary screen, biochemical, uHTS, TR-FRET, eIF4GI fragment. inhibition, % at 21.7 µM. 220,000 compounds, 0.37% hits. TR-FRET eIF4E-eIF4GI(517-606) binding, 2 h. Eukaryotic translation initiation factor 4E (Mus musculus) + Eukaryotic translation …;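 active means inhibition above about 30%, limit read from the data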;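 further: 0% = full FRET control wells and 100% = background wells lacking eIF4GI fragment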
# Mcl1 Bid PPI – Mcl-1/Bid binding inhibitors, primary screen, biochemical, TR-FRET, 1536-well. 220,000 compounds, 0.97% hits. Induced myeloid leukemia cell differentiation protein Mcl-1 (Homo sapiens), Q07820. inhibition, % at 21.7 µM. AID 1021, 2008. TR-FRET Mcl-1/Bid-Dy647 peptide binding;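 active means compounds that cut the binding signal by more than half at the single screening dose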;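 further: His-tagged Mcl-1 with europium anti-His antibody binding Bid BH3 peptide; 0% = Mcl-1 plus peptide wells and 100% = peptide-only wells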
# Mcl-1 Bim block – inhibitors of Bim peptide binding to Mcl-1, primary screen, biochemical, bead-based flow cytometry, multiplex | inhibition, % at 10 µM | AID 1009, 2008 | Induced myeloid leukemia cell differentiation protein Mcl-1 (Homo sapiens), Q07820 | 190,000 compounds, 0.1% hits | Bim peptide-Mcl-1 binding; in the data active means inhibition above about 40%;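 further: 0% = no compound tracer wells and 100% = peptide blocker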
# Hck Nef HTS – inhibitors of Nef-activated human Hck kinase, primary screen, biochemical, Z-Lyte FRET, 384-well, Hck-YEEI; Tyrosine-protein kinase HCK (Homo sapiens), P08631; Recombinant Hck-YEEI plus Nef, Z-Lyte FRET kinase assay; inhibition, % at 20 µM; 220,000 compounds, 0.68% hits;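 active means Hck-Nef kinase inhibition above about 50%, limit read from the data; inactive means inhibition below that limit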;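 further: 0% = DMSO with Hck plus Nef and 100% = Hck alone without Nef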
# Target sequence (P08631 whole entry, looked up): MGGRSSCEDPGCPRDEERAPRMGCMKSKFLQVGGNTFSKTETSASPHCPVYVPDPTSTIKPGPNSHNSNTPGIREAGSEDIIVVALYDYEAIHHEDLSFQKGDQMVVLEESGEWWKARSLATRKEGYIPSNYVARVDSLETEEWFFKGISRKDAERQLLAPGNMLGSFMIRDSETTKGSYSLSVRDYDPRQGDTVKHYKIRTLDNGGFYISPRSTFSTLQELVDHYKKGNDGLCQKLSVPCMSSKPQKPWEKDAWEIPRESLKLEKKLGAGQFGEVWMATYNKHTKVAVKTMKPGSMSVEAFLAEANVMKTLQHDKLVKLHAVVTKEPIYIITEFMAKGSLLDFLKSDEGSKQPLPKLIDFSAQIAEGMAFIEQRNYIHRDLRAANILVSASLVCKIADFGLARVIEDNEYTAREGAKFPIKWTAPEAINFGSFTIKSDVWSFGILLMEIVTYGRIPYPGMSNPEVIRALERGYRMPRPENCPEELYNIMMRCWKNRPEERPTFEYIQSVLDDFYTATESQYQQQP
# * = called active by the depositor; x = no result given; + = active, no number; [ ] = remark or other dose. The list is not random: actives were taken first. Their share in the collection is about 3.5%.
SMILES,14-3-3 Bad inh,Mcl1-Noxa inh,eIF4E-4G inh,Mcl1 Bid PPI,Mcl-1 Bim block,Hck Nef HTS
OC1(c2cccnc2)CCN(Cc2nnnn2C2CCCCC2)CC1,84*,35,6,52*,0,1
COc1ccc(CN=C2NN=C(c3ccc(Cl)cc3)CS2)cc1,0,58*,-4,-13,-1,16
Cc1noc(C)c1CN1C(=O)NC(Cc2ccccc2)(Cc2ccccc2)C1=O,-8,14,-13,4,40*,2
CC(=O)NC(Cc1ccccc1)C(=O)OCC(=O)c1ccc(F)cc1 (stereo not drawn),-4,9,1,-24,-2,1
CCN1C(=O)c2cccc3c(NC(=O)c4ccccc4)ccc1c23,-4,0,-1,-15,5,-3
Cc1[nH]n(-c2ccccc2)c(=O)c1N=Nc1ccc2c(c1)OCO2,-5,20,-1,-27,-1,23
O=C(COc1ccccc1CNCc1ccccc1)Nc1ccccc1,11,24,2,-8,-2,1
COC(=O)c1ccc(=O)n(CC(=O)c2ccc(Cl)cc2)c1,-2,4,4,-9,-2,20
COc1ccc(-c2[nH]ncc2CN2CCCCCCC2)c(OC)c1,-6,19,0,-4,-6,-13
CNc1nnc(Sc2ncccc2[N+](=O)[O-])s1,1,-1,-1,2,x,-12
COc1cc(/C=N/NC(=O)C(=O)NCc2ccco2)cc(Br)c1O,55,56*,13,-22,x,-12
COc1cccc(OC)c1C(=O)Nc1nc2ccc([N+](=O)[O-])cc2s1,10,6,2,17,-1,-12
Cc1cc(C)n(-c2nc3ccccc3s2)n1,-2,-2,-4,-20,-1,21
COc1ccc(C(=O)Nc2nc3c(s2)Cc2cc(OC)ccc2-3)cc1,59,86*,3,55*,0,2
Cc1ccc(S(=O)(=O)N(C)CC(O)Cn2c3ccccc3c3ccccc32)cc1 (stereo not drawn),8,7,5,72*,0,-2
Cc1nn2cc(-c3ccccc3)nc2[nH]c1=O,5,-12,3,-27,-4,9
CCc1cc2cc3c(cc2nc1SCC(=O)Nc1cc(C)on1)OCO3,82*,-48,-56,14,1,-3
O=C(CCNS(=O)(=O)c1ccc(Br)s1)NCc1ccc2c(c1)OCO2,-12,6,-3,20,-3,20
Cc1cc(C(=O)NC(C)Cc2ccccc2)cc(C)c1[N+](=O)[O-] (stereo not drawn),1,18,0,-16,0,16
COc1ccccc1C1c2[nH]c3ccccc3c2CCN1Cc1ccc(NC(C)=O)s1 (stereo not drawn),-2,-6,89*,-33,x,14
C=CCNCCCOc1ccc(Cl)cc1Br,13,25,-2,77*,-2,-21
Cc1cc(C)nc(NS(=O)(=O)c2ccc(Br)cc2)n1,85*,9,1,23,-2,4
COc1ccccc1CCC(=O)Nc1ccc(C)cc1Cl,-15,7,1,1,-1,28
CC(C)(C)C1=CC(=O)C(=O)C(C(C)(C)C)=C1,25,63*,14,39,-7,56*
COc1ccc(NC(=O)CSc2ccccc2)c(OC)c1,-4,-6,1,-7,4,8
SMILES,14-3-3 Bad inh,Mcl1-Noxa inh,eIF4E-4G inh,Mcl1 Bid PPI,Mcl-1 Bim block,Hck Nef HTS
COc1ccc(-c2ccc(CCC(=O)O)n2NC(=O)c2cccs2)cc1,9,3,-2,-43,0,16
COCc1cc(=O)n2[nH]c(N)nc2n1,6,6,-12,-33,x,23
COc1ccc2c(c1OC)C(=O)OC2,-10,-23,3,4,1,15
CCCNc1nc2ccccc2c(=O)[nH]1,-19,2,2,-29,-2,20
O=C(CN1CCOCC1)n1c2c(c3ccccc31)CCCC2,-2,10,0,-11,-4,-38
COc1ccc(OC)c(NC(=S)N(CCc2c(C)[nH]c3ccccc23)Cc2cccs2)c1,-8,12,2,-17,0,-4
O=C1N=c2ccccc2=C1c1[nH]c(=S)[nH]c1O,7,65*,6,-24,-4,3
COCCn1c(-c2ccccc2Cl)nc2c(c(=O)c3ccccc3n2C)c1=O,4,9,4,3,-4,-1
CCOc1ccc(NC(=O)c2oc3ccccc3c2NC(=O)CC)cc1,10,-11,7,78*,0,0
Cc1ccc(NS(=O)(=O)c2cccc(C(=O)O)c2)cc1S(=O)(=O)N1CCCCC1,-3,72*,-3,-40,12,5
NC1=NC(=O)/C(=C/c2cn(CCC(=O)O)nc2-c2ccc(Cl)cc2)S1,5,72*,4,43,-6,5
Cc1cc2cc(CN(Cc3cccs3)C(=S)NCC3CCCO3)c(=O)[nH]c2cc1C (stereo not drawn),-14,-23,-5,-66,1,1
O=[N+]([O-])c1cccc(S(=O)(=O)NCC2CCCO2)c1 (stereo not drawn),0,-13,-1,-20,51*,3
Cc1cc(=O)oc2c(CN3CC(C)OC(C)C3)c(O)c(Cl)cc12 (stereo not drawn),6,16,0,-31,-2,+
CCOc1ccc(-c2csc(/C(C#N)=C\c3ccc(O)c([N+](=O)[O-])c3)n2)cc1,-8,56*,6,-23,-3,19
CCOc1ccc(Nc2c3ccccc3nc3ccccc23)cc1,2,53*,2,6,x,-2
CC1=C(C(=O)N2CCc3ccccc32)C2(CCC(C)CC2)OC1=O (stereo not drawn),84*,12,-1,-29,-6,0
NC1=NC(=Nc2cccc(S(N)(=O)=O)c2)c2ccccc21,2,7,0,-11,x,12
O=C(CSc1nnc2scc(-c3ccccc3)n12)N1CCN(Cc2ccccc2)CC1,6,28,-1,95*,-1,-1
OC(COCC1COc2ccccc2O1)CN1CCN(c2ccccc2F)CC1 (stereo not drawn),89*,28,8,25,0,-1
CC1(C)c2cc(Cl)ccc2-n2c1cc(O)c(-c1ccccc1)c2=O,1,9,70*,7,x,20

# Screens (PubChem BioAssay)
